{"source": "PubChem BioAssay (NCATS)", "note": "Values joined by “and” are separate entries in the source; they are usually repeats but may differ in a detail not shown here. Identical values can stand only once. Records with an inconclusive call do not appear. Some structures have more than one record in an assay (separate samples or runs), and their calls can disagree. Active and inactive are the calls of the source. The call rests on the fitted dose curve; in most records, active means well fitted cell-killing curve with a large enough effect; inconclusive means small, poorly fitted or top-dose-only effect, or effect the other way; inactive means no such curve, though single readings can be large or run the other way. Potency means the concentration at half of the fitted maximal effect."}
{"assay": "Viability qHTS for spleen associated tyrosine kinase inhibitor (SYKi) naive MV4-11 cells (AID 1963823); further: nearly all actives have a fitted effect of over 40% in size", "details": "MV4-11 AML viability, CellTiter-Glo luminescence, 72 h; series mostly up to 45 µM; viability (% of control): at the top concentration", "source_text": "Department of Medicine, Hematology/Oncology\nUniversity Hospital Frankfurt, Germany.\nTrials have shown promising clinical activity of the selective SYK inhibitor entospletinib in patients with high expressing HOXA9/MEIS1 acute leukemias. As the development of resistance mechanisms is a common problem in the use of targeted drugs, we performed a chemical library screen to identify drug sensitivities in SYK inhibitor resistant AML cells. […] Glucocorticoids are potent immunosuppressants which work in part by inhibiting the transcription of cytokine genes.\nDescribed herein is a viability screen to look for activity in the SYK inhibitor naive cell line against four NCATS compound libraries (MIPE 5.0, NPC, NPACT, and Kinase) totaling 11372 compounds. Active hits were reacquired for confirmation and further secondary assay testing.\nSEQUENCE No. (e.g., 1, 2, 3, etc.); […] (e.g., Cells, Incubation, Reagent, etc.); VALUE; DESCRIPTION.\n1; Media; 2uL; white, solid-bottom Corning assay plate.\n2; Compounds; 23nL; Echo acoustic dispenser.\n3; Cell; 5uL; 500 cells per well.\n4: Incubation; 72hr; 37 C, 5% CO2, 95% humidity.\n5; Reagent; 3uL; CellTiter-Glo reagent (Promega).\n6; Incubation; 10min; room temperature.\n7; Detection; Luminescence; ViewLux plate reader (PerkinElmer).\nNOTES (numbers refer to Sequence numbers above\n1. Quantitative high-throughput screening (qHTS) of small molecule compounds was conducted on naive SYKi MV4-11 cell line.\n2. Twenty-three nanoliter of small molecule compounds were added to each assay plates using the Echo acoustic dispenser (Beckman Coulter).\n3. Cells were seeded into the assay plates at a final density of 500 cells in 5uL of media per well using the Multi-drop Combi dispenser.\n4. Plates were covered with stainless steel gasketed lids and incubated for 72 hours at standard cell culture conditions.\n5. Viability was assessed by adding 3uL of CellTiter-Glo detection reagent (Promega).\n6. Plates were covered with gasket lids and incubated for 10 minutes at room temperature.\n7. Luminescence was measured on a ViewLux plate reader (PerkinElmer)."}
{"smiles": "CCC(=O)Nc1cccc(Oc2nc(Nc3ccc(N4CCN(C)CC4)cc3OC)ncc2Cl)c1", "Potency": "1.64 µM (active) and 2.35 µM (active)"}
{"smiles": "O=C1NC(=O)C(c2cnc3ccccn23)=C1c1cn2c3c(cc(F)cc13)CN(C(=O)N1CCCCC1)CC2", "Potency": "231 nM (active) and 833 nM (active)"}
{"smiles": "O=C(O)[C@@H]1[C@H]2C[C@H]3c4[nH]c5ccccc5c4CCN3C[C@@H]2CC[C@@H]1O", "Potency": "2.66 µM (active)"}
{"smiles": "COc1cc2c(Nc3ccc(Br)cc3F)ncnc2cc1OCC1CCN(C)CC1", "Potency": "inactive and 820 nM (active)"}
{"smiles": "CC(C)COc1ccc(CNC(=O)N(Cc2ccc(F)cc2)C2CCN(C)CC2)cc1", "Potency": "18.4 µM (active)"}
{"smiles": "CCOc1nc2cccc(C(=O)OCc3oc(=O)oc3C)c2n1Cc1ccc(-c2ccccc2-c2noc(O)n2)cc1", "viability (% of control)": "71.1% (inactive)"}
{"smiles": "O=C(CCc1ccccc1)c1c(O)c([C@@H]2O[C@H](CO)[C@@H](O)[C@H](O)[C@H]2O)c(O)c([C@@H]2O[C@H](CO)[C@@H](O)[C@H](O)[C@H]2O)c1O", "viability (% of control)": "87.2% [at 17.3 µM] (inactive)"}
{"smiles": "CN[C@H]1CCN(C(=O)c2ccc(Nc3ncc(F)c(-c4cnc(C)n4C(C)C)n3)cc2)C1", "Potency": "0.058 µM (active)"}
{"smiles": "CCC[C@@H]1C[C@@H](C(=O)N[C@@H]([C@H]2O[C@H](SC)[C@H](O)[C@@H](O)[C@H]2O)[C@H](C)Cl)N(C)C1", "viability (% of control)": "77.6% (inactive)"}
{"smiles": "COC(=O)Nc1nc2ccc(Sc3ccccc3)cc2[nH]1", "Potency": "0.372 µM (active)"}
{"smiles": "Cc1ccc(-c2ncc(Cl)cc2-c2ccc(S(C)(=O)=O)cc2)cn1", "viability (% of control)": "80.8% (inactive)"}
{"smiles": "O=C(c1ccc(F)c(F)c1Nc1ccc(I)cc1F)N1CC(O)(C2CCCCN2)C1", "note": "(stereo not given)", "Potency": "0.184 µM (active)"}
{"smiles": "COc1cc(OC)c2c(=O)[nH]c(-c3cc(C)c(OCCO)c(C)c3)nc2c1", "Potency": "14.6 µM (active)"}
{"smiles": "CC(C)(C)OC(=O)Nc1ccc(-c2cc(C(=O)NCCCCCCC(=O)NO)no2)cc1", "Potency": "1.48 µM (active)"}
{"smiles": "COc1cc(C[C@@H](CO)[C@H](CO)Cc2ccc(O)c(OC)c2)ccc1O", "viability (% of control)": "74.4% (inactive)"}
{"smiles": "CC(C(=O)O)C1CCC2(C)C3C(=O)C=C4C(CCC(=O)C4(C)C)C3(C)CCC12C", "note": "(stereo not given)", "viability (% of control)": "66% [at 17.3 µM] (inactive)"}
{"smiles": "CC1(C)S[C@@H]2[C@H](NC(=O)Cc3ccccc3)C(=O)N2[C@H]1C(=O)O", "note": "(tested in a mixture with another compound)", "viability (% of control)": "77.7% (inactive)"}
{"smiles": "NS(=O)(=O)c1cc2c(cc1Cl)NCNS2(=O)=O", "Potency": "inactive"}
{"smiles": "CS(=O)(=O)c1ccccc1N1CCN(c2nc3c(c(=O)[nH]2)CSCC3)CC1", "viability (% of control)": "87.8% (inactive)"}
{"smiles": "CC(C)(CC(=O)N1CCCC1)NCC(=O)N1C[C@@H](F)C[C@H]1C#N", "viability (% of control)": "84.1% (inactive)"}
{"smiles": "C=C1CCC2C(C(C)(C)O)CCC2(C)CC(O)C(=C)CCC1O", "note": "(stereo not given)", "Potency": "9.04 µM (active)"}
{"smiles": "CC(=O)O[C@H]1[C@@H](O)[C@H](O[C@H]2[C@@H]3C=CO[C@@H](O[C@H]4O[C@@H](CO)[C@H](O)[C@@H](O)[C@@H]4O)[C@@H]3[C@@]3(CO)O[C@@H]23)O[C@@H](C)[C@@H]1OC(=O)/C=C/c1ccccc1", "viability (% of control)": "80.8% [at 17.3 µM] (inactive)"}
{"smiles": "O=C1O[C@H](CO)[C@@H](O)[C@H](O)[C@H]1O", "viability (% of control)": "103% (inactive)"}
{"smiles": "Cc1cccc(C)c1OCC(C)N", "note": "(stereo not given)", "viability (% of control)": "79.3% (inactive)"}
{"smiles": "CC(O)/C=C/C1C(C)C(O[C@@H]2O[C@H](CO)[C@@H](O)[C@H](O)[C@H]2O)C(O)CC1(C)C", "note": "(stereo not given in full)", "viability (% of control)": "84.6% (inactive)"}
{"smiles": "CN1Cc2cc(C(=O)N3CCC(C4CCNCC4)CC3)ccc2N[C@@H](CC(=O)O)C1=O", "viability (% of control)": "109% (inactive)"}
{"smiles": "OC(Cn1cncn1)(Cn1cncn1)c1ccc(F)cc1F", "viability (% of control)": "87.3% (inactive)"}
{"smiles": "CCOc1cc(C(C)(C)C)ccc1C1=NC(C)(c2ccc(Cl)cc2)C(C)(c2ccc(Cl)cc2)N1C(=O)N1CCN(CCCS(C)(=O)=O)CC1", "note": "(stereo not given)", "Potency": "10.3 µM (active)"}
{"smiles": "C=CC1C(O[C@@H]2O[C@H](CO)[C@@H](O)[C@H](O)[C@H]2O)OC=C(C(=O)OC)C1Cc1nccc2c1[nH]c1ccccc12", "note": "(stereo not given in full)", "viability (% of control)": "69.7% [at 17.3 µM] (inactive)"}
{"smiles": "CC1CCC2C(=CCC(O)C2(C)C)C1(C)Cc1c(O)cc(CO)c(C=O)c1O", "note": "(stereo not given)", "Potency": "10.1 µM (active)"}
{"smiles": "Nc1ncnc(Nc2ccc(OCc3ccccc3)c(Cl)c2)c1/C=N/OCCN1CCOCC1", "Potency": "8.33 µM (active)"}
{"smiles": "O=S(=O)(c1ccc(Cl)cc1)N1CCN(c2ccnc3cc(Cl)ccc23)CC1", "Potency": "16.4 µM (active)"}
{"smiles": "CC1CC(=O)C2C(O)(C1)CC(O)C13OC1c1c(O)cccc1C(=O)C23O", "note": "(stereo not given)", "Potency": "14.3 µM (active)"}
{"smiles": "C[C@]12CCC[C@](C)(C(=O)O)C1CCC13C=C(CO)C(CCC12)C3", "note": "(stereo not given in full)", "viability (% of control)": "60.6% (inactive)"}
{"smiles": "CCCC(CCC)C(=O)O", "viability (% of control)": "95.5% (inactive)"}
{"smiles": "c1cncc(CN2CCC(n3ncc4c(N5CCOCC5)nc(-c5ccc6[nH]ccc6c5)nc43)CC2)c1", "Potency": "1.03 µM (active) and 1.32 µM (active)"}
{"smiles": "CC1(C)S[C@@H]2[C@H](N=CN3CCCCCC3)C(=O)N2[C@H]1C(=O)O", "viability (% of control)": "91.1% (inactive)"}
{"smiles": "CC(C)n1cc(-c2ccc(Oc3ccccc3)cc2)c2c(N)ncnc21", "Potency": "0.092 µM (active)"}
{"smiles": "CNCc1ccc(-c2cc(-c3nc(-c4ccc(S(=O)(=O)C(C)C)cc4)cnc3N)on2)cc1", "Potency": "0.259 µM (active)"}
{"smiles": "CC(=O)OC[C@]12[C@H](OC(C)=O)[C@H](OC(=O)c3ccccc3)[C@@H]3[C@@H](OC(C)=O)[C@]1(OC3(C)C)[C@H](C)C[C@H](OC(=O)c1ccccc1)[C@@H]2OC(=O)c1ccccc1", "viability (% of control)": "66.6% [at 17.3 µM] (inactive)"}
